# According to the supplement of paper PMC6522484:
# Values joined by “and” are separate entries in the source; they are usually repeats but may differ in a detail not shown here. Equal entries are not always repeated. ± gives the standard deviation of the averaged measurements.
# Tested on: SW480
# Assay: TCF/Wnt firefly luciferase reporter signal relative to plate median (fraction of plate median); higher = higher Wnt reporter signal
# Conditions: 5 µM; treatment time 24 h; reporter: 7TFP
# How it was run: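 Library compounds were added at a final concentration of 5 µM for 24 h to colorectal cancer cells stably transduced with a lentiviral TCF/Wnt firefly luciferase reporter. Reported values are firefly luciferase or CellTiterGlo luminescence, normalised per well to the plate median. Each value averages two independent replicates.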
row,Structure (SMILES),TCF/Wnt firefly luciferase reporter signal
1,S=P(N1CC1)(N1CC1)N1CC1,0.93 ± 0.021
2,C#C[C@]1(O)CC[C@H]2[C@@H]3CCC4=C(CCC(=O)C4)[C@H]3CC[C@@]21C,1.07 ± 0.057
3,N=C(N)NCCCCN,1.09 ± 0.071
4,CS(=O)(=O)c1ccc(C2=C(c3ccccc3)C(=O)OC2)cc1,1.05 ± 0.071
5,CCC(=O)O[C@@H]1[C@@H](OC2C(C)/C=C/C(=O)OC(C)C(CO[C@@H]3O[C@H](C)[C@@H](OC(=O)CC)[C@@H](OC)[C@H]3OC)C3OC3/C=C/C(=O)C(C)(O)CC2C)O[C@@H](C)C[C@H]1OC (stereo not given in full) [Chalcomycin B],0.972 ± 0.2
6,CC(=O)O[C@@H]1C[C@@]2(C)C(CC[C@@H]2C(C)=O)C2CCC3=CC(=O)CC[C@]3(C)C21 (stereo not given in full),0.965 ± 0.033
7,O=C(O)CN1C(=O)c2cccc3cccc(c23)C1=O,1.09 ± 0.042
8,C=C1c2c(Cl)ccc(O)c2C(=O)C2=C(O)[C@]3(O)C(=O)C(C(N)=O)=C(O)[C@@H](N(C)C)[C@@H]3[C@@H](O)[C@H]12.O=C(O)c1cc(S(=O)(=O)O)ccc1O,0.893 ± 0.062
9,N[C@@H](C(=O)N[C@@H]1C(=O)N2C(C(=O)O)=C(Cl)CS[C@H]12)c1ccccc1,0.742 ± 0.025
10,COc1ccc(OC)c(C(O)CNC(=O)CN)c1 (stereo not given),1.16 ± 0.092
11,COc1ccc(-c2cc(=O)c3c(O)c(OC)c(O[C@@H]4O[C@H](CO[C@@H]5O[C@@H](C)[C@H](O)[C@@H](O)[C@H]5O)[C@@H](O)[C@H](O)[C@H]4O)cc3o2)cc1,1.08 ± 0.021
12,O=c1[nH]cc(F)c(=O)[nH]1,0.9685 ± 0.0064
13,O=C(CCCCCCCCCCCCC1CCCC1)Nc1ccc(S(=O)(=O)c2ccc(NC(=O)CCCCCCCCCCCCC3CCCC3)cc2)cc1,1 ± 0.036
14,CC(=O)OCC1=C(C(=O)O)N2C(=O)[C@@H](NC(=O)Cc3cccs3)[C@H]2SC1,1 ± 0.028
15,C[C@H](CCC(=O)O)[C@H]1CC[C@H]2[C@@H]3C(=O)C[C@@H]4CC(=O)CC[C@]4(C)[C@H]3CC(=O)[C@]12C,1.05 and 1.15
16,C[C@@H]1O[C@@H]1P(=O)(O)O,0.997 ± 0.22
17,NC[C@@H]1O[C@H](O[C@H]2[C@@H](O)[C@H](O[C@@H]3[C@@H](O)[C@H](N)C[C@H](N)[C@H]3O[C@H]3O[C@H](CO)[C@@H](O)[C@H](O)[C@H]3N)O[C@@H]2CO)[C@H](N)[C@@H](O)[C@@H]1O,0.995 ± 0.11
18,NCC[C@H](O)C(=O)N[C@@H]1C[C@H](N)[C@@H](O[C@H]2O[C@H](CN)[C@@H](O)[C@H](O)[C@H]2O)[C@H](O)[C@H]1O[C@H]1O[C@H](CO)[C@@H](O)[C@H](N)[C@H]1O,0.905 ± 0.12
19,CC1COc2c(N3CCN(C)CC3)c(F)cc3c(=O)c(C(=O)O)cn1c23 (stereo not given),1.01 ± 0.088
20,COc1cccc2c1C(=O)c1c(O)c3c(c(O)c1C2=O)C[C@@](O)(C(=O)CO)C[C@@H]3O[C@H]1C[C@H](N)[C@H](O)[C@H](C)O1,0.682 ± 0.11

row,Structure (SMILES),TCF/Wnt firefly luciferase reporter signal
1,C[C@H]1[C@H]2CC[C@H]3[C@@H]4CC=C5C[C@@H](N(C)C)CC[C@]5(C)[C@H]4CC[C@]23CN1C,1.05
2,COc1ccc2[nH]c([S+]([O-])Cc3ncc(C)c(OC)c3C)nc2c1 (stereo not given),1.06 ± 0.11
3,CCc1nc(N)nc(N)c1-c1ccc(Cl)cc1,1.1 ± 0.042
4,NC(Cn1ccc(=O)c(O)c1)C(=O)O (stereo not given),0.947 ± 0.12
5,Nc1nc(F)nc2c1ncn2[C@@H]1O[C@H](COP(=O)(O)O)[C@@H](O)[C@@H]1O,1.04 ± 0.021
6,"CC(C)CC1NC(=O)C(NC(=O)c2ncccc2O)C(C)OC(=O)C(c2ccccc2)N(C)C(=O)C(C)NC(=O)C(C(C)C(C)C)N(C)C(=O)CN(C)C(=O)C2CCCN2C1=O (single isomer, unassigned; isomere) [Neoviridogrisein II (Isomere)]",0.937 ± 0.02
7,COC(=O)N/N=C/c1c[n+]([O-])c2ccccc2[n+]1[O-],0.9245 ± 0.0092
8,NNCCc1ccccc1,1.22 ± 0.014
9,Clc1ccc(C(c2ccccc2Cl)C(Cl)Cl)cc1 (stereo not given),1.03 ± 0.17
10,CCCCCC(=O)Cc1cc(O)cc(O)c1C(=O)Oc1cc(CC(=O)CCCCC)c(C(=O)O)c(OC)c1,1.14 ± 0.035
11,CC1CC2C3CCC4=CC(=O)C=CC4(C)C3(F)C(O)CC2(C)C1C(=O)CO (stereo not given),1.04 ± 0.057
12,CCOc1ccc2nc(S(N)(=O)=O)sc2c1,0.891 ± 0.091
13,CC(=O)NS(=O)(=O)c1ccc(N)cc1,0.854 ± 0.023
14,CC(=O)OC1CCC2(O)CC1(C)CCC1C2CC1(C)C (stereo not given),0.933 ± 0.057
15,Cc1oc(=O)c2c(O)cccc2c1CO [8-Hydroxy-4-hydroxymethyl-3-methyl-isocumarin],0.993 ± 0.0099
16,C(=C\c1ccccc1)/CN1CCN(C(c2ccccc2)c2ccccc2)CC1,0.936 ± 0.15
17,COc1c2occc2cc2ccc(=O)oc12,1.1 ± 0.057
18,COc1ccc2c(c1)OC/C(=C/c1ccc(O)c(O)c1)C2=O,1.09 ± 0.078
19,CC(=O)[C@H]1CC[C@H]2[C@@H]3CC=C4C[C@@H](O)CC[C@]4(C)[C@H]3CC[C@]12C,1.19 ± 0.014
20,COc1cc(OC)c(C(C)=O)c(O)c1C,0.885 ± 0.016
